In PubChem BioAssay:
Active and inactive are the calls of the source.

What was measured:
[1] = optical density shifts of acrAB sulA E. coli – strain DRC41, OD650, 48 h, E. coli filamentation inducer project, primary screen (AID 1152); conditions: higher = more signal, called active from +8 up or from −8 down;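 further: E. coli MC1000 strain DRC41 lacking acrAB efflux pump and sulA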
[2] = probe aLefty1 binding on compound microarray – biochemical, small-molecule microarray, 635/667 nm fluorescence, primary screen (AID 1153); conditions: higher = more signal;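 further: score merges spot fluorescence with signal-to-noise ratio from the scanned slide images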
[3] = plasmodial surface anion channel blockers, osmotic lysis – cell-based, P. falciparum Indochina, OD700, 1 h, primary screen (AID 1154); conditions: P. falciparum Indochina infected RBC osmotic lysis, higher = more signal, called active from +8 up or from −8 down
[4] = plasmodial surface anion channel blockers, osmotic lysis – cell-based, P. falciparum Indochina, OD700, 2 h, primary screen (AID 1155);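 further: lysis reports solute entry through the parasite surface anion channel PSAC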; conditions: P. falciparum Indochina infected erythrocytes, higher = more signal, called active from +8 up or from −8 down
[5] = changes in parasitized red cell lysis, either direction – P. falciparum Indochina, OD700, 3 h, PSAC antagonist project, primary screen (AID 1156); conditions: P. falciparum-infected erythrocytes, osmotic lysis, higher = more signal, called active from +8 up or from −8 down
[6] = plasmodial surface anion channel blockers, osmotic lysis – cell-based, P. falciparum Indochina, OD700, 18 h, primary screen (AID 1157); conditions: P. falciparum Indochina infected erythrocytes, osmotic lysis OD700, 18 h; higher = more signal, called active from +8 up or from −8 down
[7] = S6 kinase pathway phospho-S6 level changes – cell-based, A549, cytoblot, luminescence, serum-stimulated, primary screen (AID 1158); conditions: 5 h, higher = more signal;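 further: serum-stimulated A549 lung adenocarcinoma cells; signal is phosphorylated S6 detected by cytoblot immunostaining with HRP secondary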
[8] = molecular target: NADPH oxidase 2 (Homo sapiens) (UniProt P04839); test: compounds shifting NOX2 Amplex Red fluorescence – cell-based, HEK293-NOX2, PMA-stimulated, NOX inhibitor project, primary screen (AID 1159); conditions: 45 min, higher = more signal, called active from +8 up or from −8 down; further: test concentration not given here
Sequence of NADPH oxidase 2 (Homo sapiens) (P04839 whole entry, looked up): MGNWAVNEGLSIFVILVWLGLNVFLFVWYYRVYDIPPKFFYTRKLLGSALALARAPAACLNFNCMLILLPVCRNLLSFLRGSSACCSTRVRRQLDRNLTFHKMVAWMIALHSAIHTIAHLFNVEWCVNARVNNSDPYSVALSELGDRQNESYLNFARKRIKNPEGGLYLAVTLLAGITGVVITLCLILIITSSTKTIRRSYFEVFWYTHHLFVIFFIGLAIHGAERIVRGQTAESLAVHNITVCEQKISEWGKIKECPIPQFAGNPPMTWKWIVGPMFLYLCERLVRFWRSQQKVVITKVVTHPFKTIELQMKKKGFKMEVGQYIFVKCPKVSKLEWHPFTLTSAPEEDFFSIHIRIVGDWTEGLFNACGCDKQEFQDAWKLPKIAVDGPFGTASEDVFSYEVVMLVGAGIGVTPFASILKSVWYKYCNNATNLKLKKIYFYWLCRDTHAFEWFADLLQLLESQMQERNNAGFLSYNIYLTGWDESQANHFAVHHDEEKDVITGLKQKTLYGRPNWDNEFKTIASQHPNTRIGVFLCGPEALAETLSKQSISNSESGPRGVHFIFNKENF

[9] = molecular target: NADPH oxidase 4 (Homo sapiens) (UniProt Q9NPH5); test: compounds shifting NOX4 Amplex Red fluorescence – cell-based, HEK293-NOX4, tetracycline-induced, NOX inhibitor project, primary screen (AID 1160); conditions: HEK293-NOX4, Amplex Red H2O2 fluorescence, 45 min; higher = more signal, called active from +8 up or from −8 down
Sequence of NADPH oxidase 4 (Homo sapiens) (Q9NPH5 whole entry, looked up): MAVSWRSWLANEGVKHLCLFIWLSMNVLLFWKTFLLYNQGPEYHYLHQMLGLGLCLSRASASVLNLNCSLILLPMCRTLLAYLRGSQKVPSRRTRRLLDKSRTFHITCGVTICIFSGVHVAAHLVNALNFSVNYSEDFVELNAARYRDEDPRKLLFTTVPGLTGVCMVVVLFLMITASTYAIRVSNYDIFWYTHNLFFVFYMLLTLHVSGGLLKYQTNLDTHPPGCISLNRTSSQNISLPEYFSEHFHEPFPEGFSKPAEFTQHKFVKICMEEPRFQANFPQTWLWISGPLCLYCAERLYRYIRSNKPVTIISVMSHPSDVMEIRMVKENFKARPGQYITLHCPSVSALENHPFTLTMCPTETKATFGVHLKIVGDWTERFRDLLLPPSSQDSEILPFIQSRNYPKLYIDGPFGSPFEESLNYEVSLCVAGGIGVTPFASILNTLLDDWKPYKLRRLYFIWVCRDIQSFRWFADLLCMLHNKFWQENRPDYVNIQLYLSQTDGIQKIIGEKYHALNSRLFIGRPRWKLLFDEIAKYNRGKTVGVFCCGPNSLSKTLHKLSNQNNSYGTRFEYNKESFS

[10] = molecular target: NADPH oxidase 5 (Homo sapiens) (UniProt Q96PH1); test: compounds shifting NOX5 Amplex Red fluorescence – cell-based, HEK293-NOX5, NOX inhibitor project, primary screen (AID 1161); conditions: HEK293-NOX5, ionomycin, 45 min, higher = more signal
Sequence of NADPH oxidase 5 (Homo sapiens) (Q96PH1 whole entry, looked up): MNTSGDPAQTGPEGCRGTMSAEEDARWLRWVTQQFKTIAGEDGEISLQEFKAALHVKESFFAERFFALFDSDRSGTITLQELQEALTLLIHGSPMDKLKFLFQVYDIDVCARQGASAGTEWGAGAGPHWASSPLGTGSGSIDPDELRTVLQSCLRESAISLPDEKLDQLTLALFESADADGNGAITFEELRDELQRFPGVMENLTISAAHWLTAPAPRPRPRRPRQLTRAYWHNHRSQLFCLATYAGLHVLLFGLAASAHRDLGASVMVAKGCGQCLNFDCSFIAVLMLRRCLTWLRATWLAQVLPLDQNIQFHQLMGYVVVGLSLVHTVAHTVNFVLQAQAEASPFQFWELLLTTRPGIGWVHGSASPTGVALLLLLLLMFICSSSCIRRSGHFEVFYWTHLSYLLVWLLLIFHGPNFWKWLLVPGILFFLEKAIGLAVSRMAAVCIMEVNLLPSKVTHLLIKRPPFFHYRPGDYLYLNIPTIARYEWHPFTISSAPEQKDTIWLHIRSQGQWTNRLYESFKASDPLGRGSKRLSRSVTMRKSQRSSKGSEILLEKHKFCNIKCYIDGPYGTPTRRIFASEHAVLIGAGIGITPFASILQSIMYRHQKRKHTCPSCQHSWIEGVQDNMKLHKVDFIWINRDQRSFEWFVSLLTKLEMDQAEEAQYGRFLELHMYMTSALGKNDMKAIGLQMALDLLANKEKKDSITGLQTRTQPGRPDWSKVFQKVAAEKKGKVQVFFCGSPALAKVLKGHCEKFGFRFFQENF

| SMILES | z-score [1] | composite z-score [2] | z-score [3] | z-score [4] | z-score [5] | z-score [6] | z-score [7] | z-score [8] | z-score [9] | z-score [10] |
| --- | --- | --- | --- | --- | --- | --- | --- | --- | --- | --- |
| CCCCC(CC)C(O)C1C=CC2C(=O)N(c3ccccc3)C(=O)C2N1Nc1ccccc1 (stereo not given) | -1.61 (inactive) | 0.448 | 1.1 (inactive) | -0.627 (inactive) | 2.18 (inactive) | -1.72 (inactive) | 1.14 | -2.98 (inactive) | -5.21 (inactive) | -5.76 |
| COCCCNC(=O)[C@@]1(C)c2ccccc2C(=O)N(Cc2cc(C(F)(F)F)cc(C(F)(F)F)c2)[C@H]1c1ccc(CO)cc1 | 0.811 (inactive) | -0.0969 | 3.5 (inactive) | -0.185 (inactive) | -0.583 (inactive) | 0.472 (inactive) | -0.434 | -1.09 (inactive) | -0.274 (inactive) | -0.706 |
| CC(=O)NCCCC[C@@H]1NC(=O)[C@H]2C[C@@H](C(=O)NCCCCCC[N+](C)(C)C)[C@@H](c3cccc(OCCO)c3)N2C1=O | 1.52 (inactive) | 0.147 | 2.86 (inactive) | -1.48 (inactive) | 0.657 (inactive) | -2.25 (inactive) | 0.778 | -0.329 (inactive) | 0.383 (inactive) | -0.465 |
| O=C1OCCC=C[C@H]2OC34C=CCN(Cc5ccccc5)C(=O)[C@H]3N(CCCCCCO)C(=O)[C@@H]4C12 (stereo not given in full) | 1.12 (inactive) | -0.0831 | 0.944 (inactive) | 0.396 (inactive) | 0.884 (inactive) | 0.43 (inactive) | 1.2 | 1.11 (inactive) | 0.0473 (inactive) | 1.97 |
| COc1ccc(C(O)C2C=CC3C(=O)NC(=O)C3N2Nc2ccccn2)cc1OCc1ccccc1 (stereo not given) | -0.325 (inactive) | -0.106 | 1.68 (inactive) | 0.396 (inactive) | 0.479 (inactive) | 1.04 (inactive) | -0.432 | -1.49 (inactive) | -3.05 (inactive) | -2.03 |
| COc1ccc(CCNC(=O)[C@@H]2c3ccccc3C(=O)N(Cc3ccc(OC(F)(F)F)cc3)[C@H]2c2ccc(CO)cc2)cc1 | -0.989 (inactive) | -0.291 | 4.16 (inactive) | 0.385 (inactive) | 2 (inactive) | 0.623 (inactive) | -0.404 | -1.69 (inactive) | -0.245 (inactive) | -3.56 |
| COc1ccc(C#Cc2ccc3c(c2)[C@]2(C(=O)N3)[C@H](c3ccc(O)cc3)N3[C@H](c4ccccc4)[C@H](c4ccccc4)OC(=O)[C@H]3[C@@H]2C(=O)NC[C@H](O)c2ccccc2)cc1 | 0.735 (inactive) | -0.021 | 1.1 (inactive) | 1.09 (inactive) | 0.541 (inactive) | 0.859 (inactive) | -0.193 | 1.91 (inactive) | -0.0599 (inactive) | 0.22 |
| Cc1ccc(S[C@]2(C(=O)NCC(C)C)CC(=O)N(Cc3ccccc3Cl)[C@@H]2c2ccc(CO)cc2)cc1 | -0.132 (inactive) | -0.188 | 1.14 (inactive) | 0.61 (inactive) | -0.23 (inactive) | 0.0839 (inactive) | 0.534 | -1.85 (inactive) | 0.717 (inactive) | -0.393 |
| CCCCCCCCCCC(O)C1C=CC2C(=O)N(Cc3ccccc3)C(=O)C2N1n1cnnc1 (stereo not given) | -1.55 (inactive) | 0.918 | 1.32 (inactive) | -0.595 (inactive) | 1.6 (inactive) | -2.48 (inactive) | 1.19 | -2.6 (inactive) | -1.1 (inactive) | -4.63 |
| CC(C)c1ccc(NN2C(C(O)c3c(F)cccc3Cl)C=CC3C(=O)N(c4ccccc4)C(=O)C32)cc1 (stereo not given) | -2.03 (inactive) | 1.22 | 2.86 (inactive) | 1.18 (inactive) | 1.12 (inactive) | 1.02 (inactive) | -1.02 | -1.38 (inactive) | -5.38 (inactive) | -4.14 |
| CCCCCN1CC=CC23O[C@@H]4C=CCOC(=O)[C@@H]4[C@H]2C(=O)N(CCCO)[C@@H]3C1=O (stereo not given in full) | 3.22 (inactive) | -0.149 | -0.322 (inactive) | -0.397 (inactive) | 0.993 (inactive) | -0.501 (inactive) | 0.724 | -0.169 (inactive) | -0.724 (inactive) | -1.14 |
| COC(=O)[C@@]1(Cc2ccc(OC)cc2)[C@H]2c3cc(C(=O)N4CCCC4)n(Cc4cc(F)cc5c4OCOC5)c3C[C@H]2CN1C(=O)c1ccccc1 | -2.14 (inactive) | -0.12 | 1.15 (inactive) | 0.142 (inactive) | 0.951 (inactive) | 0.522 (inactive) | -0.0863 | -0.327 (inactive) | -1.94 (inactive) | -1.06 |
| O=C1O[C@@H](c2ccccc2)[C@@H](c2ccccc2)N2[C@@H](c3ccc(OCCO)cc3)[C@]3(C(=O)Nc4ccc(C#CC5=CCCCC5)cc43)[C@@H](C(=O)O)[C@H]12 | -0.584 (inactive) | -0.0827 | -3.36 (inactive) | -1.76 (inactive) | -10.6 (active) | -0.957 (inactive) | -0.106 | 1.67 (inactive) | -1.08 (inactive) | -0.216 |
| O=C1C[C@@](C(=O)NC2CC2)(c2ccc([N+](=O)[O-])cc2)[C@@H](c2ccc(CO)cc2)N1CC12CC3CC(CC(C3)C1)C2 | 0.904 (inactive) | 0.0861 | 2.28 (inactive) | -0.135 (inactive) | 0.678 (inactive) | -0.83 (inactive) | 0.392 | 0.987 (inactive) | -2.19 (inactive) | -2.35 |
| O=C1O[C@@H](c2ccccc2)[C@@H](c2ccccc2)N2[C@@H](c3ccc(O)cc3)[C@]3(C(=O)Nc4ccc(C#CC5=CCCCC5)cc43)[C@@H](C(=O)O)[C@H]12 | 4.17 (inactive) | 0.112 | -2.7 (inactive) | -2.38 (inactive) | -9.62 (active) | -3.16 (inactive) | 3.05 | 0.896 (inactive) | -2.76 (inactive) | -1.01 |
| COc1ccc(CCNC(=O)[C@@]2(Sc3ccc(C)cc3)CC(=O)N(Cc3ccccc3Cl)[C@@H]2c2ccc(CO)cc2I)cc1 | 0.265 (inactive) | 0.198 | 9.86 (active) | 0.902 (inactive) | 1.53 (inactive) | 0.231 (inactive) | 0.0671 | 1.54 (inactive) | -1.54 (inactive) | 1.32 |
| CCN(CC)c1ccc(N2CC=CC34O[C@@H]5C=CCCOC(=O)C5[C@H]3C(=O)N(CCCCCO)[C@@H]4C2=O)cc1 (stereo not given in full) | 2.82 (inactive) | 0.0391 | 2 (inactive) | -0.0803 (inactive) | 1.11 (inactive) | 0.352 (inactive) | -0.195 | -0.11 (inactive) | 0.604 (inactive) | 0.895 |
| O=C1O[C@H](c2ccccc2)[C@H](c2ccccc2)N2[C@H]1[C@@H](C(=O)O)[C@]1(C(=O)Nc3ccc(C#CC4=CCCCC4)cc31)[C@H]2c1ccc(OCCO)cc1 | -0.915 (inactive) | 0.167 | 0.381 (inactive) | -0.97 (inactive) | -9.89 (active) | -0.969 (inactive) | 0.333 | 1.19 (inactive) | -0.768 (inactive) | 1.37 |
| COc1ccc(C(O)C2C=CC3C(=O)N(c4ccccc4)C(=O)C3N2Nc2ccc([N+](=O)[O-])cc2)cc1OCc1ccccc1 (stereo not given) | -1.64 (inactive) | 1.55 | 14.2 (active) | 2.71 (inactive) | 0.107 (inactive) | 0.926 (inactive) | -0.881 | 0.151 (inactive) | -0.18 (inactive) | -1.29 |
| CCOC(=O)C1=C[C@@H](CC)N(S(=O)(=O)c2ccc(C)cc2)[C@H]1c1ccccc1 | -1.03 (inactive) | 0.271 | 1.83 (inactive) | 0.797 (inactive) | -0.187 (inactive) | 0.415 (inactive) | -0.388 | 0.0452 (inactive) | -0.606 (inactive) | -0.182 |
| C=C(CCCC)C(=O)CC[C@H](OC(=O)c1cccnc1)c1cccc(OCCO)c1 | -0.03 (inactive) | -0.147 | 20.7 (active) | 4.33 (inactive) | 1.83 (inactive) | 1.19 (inactive) | 0.0701 | -0.372 (inactive) | -0.417 (inactive) | -2.11 |
| CN1C(=O)C2C(C1=O)C1C=C(CCCO)C2C(c2cccs2)N1C (stereo not given) | 0.325 (inactive) | -0.274 | 1.52 (inactive) | 0.326 (inactive) | 1.31 (inactive) | 0.181 (inactive) | -0.519 | 0.108 (inactive) | 0.378 (inactive) | 1.22 |
| COc1cc(C(O)C2C=CC3C(=O)N(c4ccccc4)C(=O)C3N2Nc2ccc(C#N)cc2)cc(OC)c1OC (stereo not given) | -1.64 (inactive) | 0.233 | 24 (active) | 7.24 (inactive) | 0.86 (inactive) | 1.76 (inactive) | -1.15 | -2.04 (inactive) | -5.26 (inactive) | -5.34 |
